sEH act = soluble epoxide hydrolase activators, primary screen, biochemical, human sEH | Bifunctional epoxide hydrolase 2 (Homo sapiens), P34913 | purified human sEH enzymatic activity, activator screen | activation, % at 2 µM | hit rate 0.04% among 91,000 | AID 717, 2007; in the data active means activation above about 37%
CYP2C9 act = human CYP2C9 activators, primary screen, biochemical, luminescence; Cytochrome P450 2C9 (Homo sapiens), P11712; hit rate 1.4% among 96,000; AID 1024, 2008; activation factor at 5 µM; recombinant CYP2C9, luciferin-H conversion; active compounds read high; factor 1 = untreated enzyme, 0 = blocked;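 active means activation factor of 2 or more for CYP2C9 at a 5 µM dose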;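 further: 0 = sulfaphenazole-blocked wells and 1 = vehicle-only wells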
Target sequence (P11712 whole entry, looked up): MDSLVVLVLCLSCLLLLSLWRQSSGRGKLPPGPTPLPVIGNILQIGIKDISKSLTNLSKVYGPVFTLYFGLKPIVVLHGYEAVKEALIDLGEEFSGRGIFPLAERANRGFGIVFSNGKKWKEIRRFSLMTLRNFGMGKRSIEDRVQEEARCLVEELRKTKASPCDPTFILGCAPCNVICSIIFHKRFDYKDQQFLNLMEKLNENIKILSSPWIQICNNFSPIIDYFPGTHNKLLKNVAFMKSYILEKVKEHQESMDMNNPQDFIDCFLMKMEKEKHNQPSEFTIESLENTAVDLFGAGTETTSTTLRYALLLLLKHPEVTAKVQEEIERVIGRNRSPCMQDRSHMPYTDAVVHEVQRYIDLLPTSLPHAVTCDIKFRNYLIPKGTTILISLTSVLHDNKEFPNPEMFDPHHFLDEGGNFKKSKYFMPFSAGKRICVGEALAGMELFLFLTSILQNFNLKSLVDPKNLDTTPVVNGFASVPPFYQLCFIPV
CYP2C9 inhib = blockers of cytochrome P450 2C9 activity – biochemical, luminescence, ADME assay, primary screen; hit rate 20% among 96,000; inhibition, % at 5 µM; AID 777, 2007; CYP2C9 Supersomes, luciferin-H conversion;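 active means blocking of liver enzyme CYP2C9 beyond about 50% at 5 µM, limit read from the data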
CYP2C19 act = human CYP2C19 activators, primary screen, biochemical, luminescence | activation factor at 5 µM | recombinant CYP2C19, luciferin-H EGE luminescence; active compounds read high; 0 = fully inhibited enzyme, 1 = untreated enzyme | AID 1025, 2008 | 96,000 tested, under 10 active;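 active means activation factor of at least 2 at 5 µM in the primary screen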;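 further: 0 = wells with 2.5 mM tranylcypromine and 1 = vehicle-only wells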
CYP2C19 inhib = blockers of cytochrome P450 2C19 activity – biochemical, luminescence, ADME assay, primary screen. P33261. CYP2C19 Supersomes, luciferin-H EGE luminescence, 30 min. inhibition, % at 5 µM. hit rate 21% among 96,000. AID 778, 2007;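 active means CYP2C19 inhibition above a set limit at 5 µM in the primary screen, cut at about 50% in these data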;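 further: plate controls were negative control wells for no effect and 2.5 mM tranylcypromine positive control for full effect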
sEH inhibitor = soluble epoxide hydrolase inhibitors, primary screen, biochemical, human sEH | inhibition, % at 2 µM | recombinant human sEH enzymatic activity assay | Bifunctional epoxide hydrolase 2 (Homo sapiens), P34913 | hit rate 0.34% among 91,000; in the data active means inhibition above about 80%
Numbers without * were called inactive; . = not tested or not shown. A selection: hits, their analogues and other compounds. The true share with any hit is near 27%.

SMILES	sEH act	CYP2C9 act	CYP2C9 inhib	CYP2C19 act	CYP2C19 inhib	sEH inhibitor
O=C1/C(=C/c2cccnc2)Sc2ccccc21	0.0	0.3	66.1*	0.2	78.5*	2.3
CCOC(=O)C1(CC)CC(CSc2nc3ccccc3[nH]2)OC1=O (stereo not drawn)	-2.9	0.2	81.6*	0.5	51.8*	3.7
COCC(=O)Nc1ccc(N(C)C)cc1	-3.8	1	-3.0	0.8	15.2	1.7
c1csc(-c2csc3nc(CN4CCOCC4)nc(NCc4ccc5c(c4)OCO5)c23)c1	.	0.2	84.0*	0.2	79.2*	.
COc1cccc(NC(=O)CSc2nc(C)cs2)c1	-6.0	0.8	23.6	0.2	81.9*	4.1
Cc1ccc(-c2nnc(CSc3nc(C(C)C)nc4sc(C)c(C)c34)o2)cc1	-1.2	.	.	.	.	6.2
O=C(NCCN1CCN(c2cccc(Cl)c2)CC1)C1CCCN(S(=O)(=O)c2cnc[nH]2)C1 (stereo not drawn)	-15.4	0.7	27.0	1	-0.4	16.0
COc1ccc(N2CCN(c3ncnc4c3[nH]c3ccccc34)CC2)cc1	-6.3	1	0.5	1.1	-6.8	8.3
O=C(Nc1cccc(Cl)c1)Nc1ccccc1C(=O)NCc1ccco1	-2.0	0.4	57.6*	0.9	13.9	2.7
CCN(C1CCCCC1)S(=O)(=O)c1ccc(OC)c(C)c1	4.3	2.1*	-109.0	0.2	75.4*	-1.8
Cc1nn(C)c(C(=O)N2CCc3ccccc32)c1Cl	2.3	.	.	.	.	0.7
N#Cc1c(-c2ccccc2)ccn(Cc2ccccc2Cl)c1=O	1.1	0.6	43.7	0.5	54.2*	-3.1
COc1cc(NS(=O)(=O)c2ccc(NC(C)=O)cc2)ncn1	6.0	1	2.7	0.9	8.3	-9.8
CC(C)n1c(SCc2ccccc2F)nc2c1c(=O)n(C)c(=O)n2C	.	0.3	73.7*	0.4	59.6*	.
Cc1ccc(C)c(NC(=S)NNC(=O)c2csc3c2CCC(C)C3)c1 (stereo not drawn)	-39.5	0.5	52.8*	0.1	85.8*	40.8
S=C(Nc1ccccn1)c1ccccn1	-7.5	0.5	51.2*	0.3	66.1*	7.9
COc1ccc(CNC(=O)c2ccc(C)o2)cc1	-3.5	.	.	.	.	4.6
Cc1nc(-c2ccc3c(c2)OCO3)cs1	16.1	1.1	-10.7	0.8	18.1	-14.2
Cc1ccc2oc(C(=O)NCc3ccc4c(c3)OCO4)c(C)c2c1	-9.8	0.7	28.2	0.8	21.8	8.1
CCCN(Cc1cc2ccc(C)cc2[nH]c1=O)C(=O)c1cccnc1	-6.8	1.2	-16.7	1	-4.7	5.7
CCCS(=O)(=O)N1CCN(S(=O)(=O)c2ccccc2)CC1	0.6	0.4	56.0*	0.4	60.6*	-1.5
CCOC(=O)c1cccc(S(=O)(=O)N(CCO)Cc2cc3cc(OC)ccc3[nH]c2=O)c1	0.7	0.9	11.6	0.4	56.3*	-1.3
N#Cc1nc(-c2ccco2)oc1NCc1ccco1	18.2	0.6	44.5	0.8	15.9	-16.4
CCSC1=C(C#N)C(c2cccs2)C(C(=O)OC)=C(C)N1 (stereo not drawn)	3.7	0.1	90.7*	0.1	87.8*	-3.7
CC(C)OC(=O)CSc1ncnc2c1cnn2Cc1ccccc1	-0.2	0.7	31.0	0.7	32.0	1.8
SMILES	sEH act	CYP2C9 act	CYP2C9 inhib	CYP2C19 act	CYP2C19 inhib	sEH inhibitor
CC(=O)Nc1ccc(S(=O)(=O)NNC(=O)c2ccc(C)cc2)cc1	-1.9	0.6	41.2	0.5	53.2*	0.1
CCOc1nc2c(c(=O)n(C)c(=O)n2C)n1Cc1ccccc1Cl	-6.3	0.9	12.6	0.7	25.7	4.5
O=C(Nc1ccc(F)cc1)c1cccnc1N1CCCCC1	-1.9	0.4	62.0*	0.2	75.1*	2.0
CCOc1ccc(NC(=O)c2ccc3snnc3c2)cc1	-19.0	.	.	.	.	19.0
CN1C(=O)N(C)C2(c3ccccc3)N(C)C(=O)NC12c1ccccc1 (stereo not drawn)	6.3	1	-0.6	1.1	-8.3	-8.1
N#Cc1c(-c2ccc(F)cc2)nc2n(c1=O)CCS2	2.0	1	-3.1	0.8	19.0	-3.9
COc1cc(-c2noc(CCCC(=O)NCc3ccccc3)n2)cc(OC)c1OC	-19.1	1	-2.7	0.8	15.2	20.7
Cc1cc(NC(=O)COC(=O)CCC(=O)c2ccc(F)cc2)no1	2.1	0.8	15.8	0.9	8.3	-2.1
Cc1cc(C)c(C#N)c(SC(F)F)n1	.	1.2	-23.4	1	-3.6	.
COc1ccc(/C(O)=C2\C(=O)C(=O)N(CCCN(C)C)C2c2ccccc2F)cc1Cl (stereo not drawn)	.	0.7	25.8	0.9	7.5	.
C=C(C)Cn1c(-c2ccc(OC)cc2)nc2ccccc21	5.0	0	96.5*	0.1	90.1*	-5.3
CCOC(=O)c1c(NS(=O)(=O)Cc2ccccc2)sc2c1CCCC2	7.7	0	95.1*	0	98.8*	-5.6
O=C(CSc1n[nH]c(-c2ccncc2)n1)NCCc1ccccc1	10.7	0	96.8*	0.1	91.9*	-7.6
CCOC(=O)c1cc(CC)sc1NC(=O)Cc1ccccc1	11.1	0.8	16.2	0.8	21.0	-11.7
Cn1c(=O)c2c(nc(NCCCN3CCOCC3)n2Cc2ccc(Cl)cc2Cl)n(C)c1=O	.	0.7	25.7	0.7	33.7	.
COc1ccc(N2C(=O)C3CCCN3C2c2cccc(Br)c2)cc1 (stereo not drawn)	-6.5	0.5	52.1*	0.5	46.4	5.0
CN1CC(=O)NC1=NC(=O)c1ccc(Cl)c(S(=O)(=O)N2CCCCCC2)c1	-4.1	0.8	24.6	0.8	15.8	2.9
COc1cc2c(=O)n(Cc3ccccc3)c(=O)n(CC(=O)NCc3ccco3)c2cc1OC	3.7	1.2	-15.6	1	-4.2	-3.8
COc1ccc(OC)c(S(=O)(=O)Nc2ccccc2C(F)(F)F)c1	14.7	.	.	.	.	-16.8
CCOC(=O)CSc1n[nH]c(-c2cccnc2)n1	12.3	1.1	-14.5	1.1	-12.9	-14.5
COc1ccc(NCc2nnc(SCC(=O)Nc3cccc(C)c3)o2)cc1	2.0	0.4	59.0*	0.3	71.6*	-3.0
Cc1ccccc1-n1nc2c(c1NC(=O)c1c(-c3ccccc3Cl)noc1C)CSC2	1.6	0.5	50.0*	0.7	34.1	-2.1
Cn1c(CNC(=O)c2ccc(F)cc2)nc2ccccc21	.	1.4	-38.2	0.3	72.2*	.
COc1ccc(C2(NC(C)=O)CCN(C(=O)c3ccco3)CC2)cc1	-8.9	0.6	40.1	0.7	28.9	7.0
NC(=O)c1c(NC(=O)Cc2cccs2)sc2c1CCC2	-9.5	0.4	58.0*	0.6	43.9	8.7
COc1cc(NC(=O)c2ccc(CNc3c(N4CCOCC4)c(=O)c3=O)cc2)cc(OC)c1	.	0.6	35.5	0.9	8.9	.
CSc1ccc(C2Nc3ccccc3-c3cc(C)nn32)cc1 (stereo not drawn)	2.7	0.6	38.2	0.5	50.1*	-0.6
COC(=O)c1ccccc1NC(=O)C12CCC(C)(C(=O)O1)C2(C)C (stereo not drawn)	-6.9	0.9	9.7	0.4	57.1*	9.4
O=C(NCc1cccs1)c1csc2c1CCCCC2	-23.6	2.5*	-150.3	0.7	31.0	22.6
Cc1cc(NC(=O)Cn2nc(C(F)(F)F)c3c2CCC3)n(-c2ccccc2)n1	5.8	0.4	61.7*	0.2	80.0*	-5.4

Screening data from PubChem BioAssay.
